Assay outcomes from PubChem.
An excerpt weighted towards active compounds, which were near 21% of everything screened.
HCMV inh: human cytomegalovirus inhibition | HFF cells, HCMV-luciferase reporter, 72 h; hits give low values | activity change, negative = inhibition, % at 57.5 µM | 410,000 tested, 4.5% active | AID 1259415; in the data active = activity change below about -60%; inconclusive = no clear call, values can overlap the other calls; inactive = above about -39%; note: % is set by controls: 0 for no effect and ±100 for the full control effect
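Inhibition of viral replication was scored as loss of reporter luminescence in HFFs infected with HCMV-luciferase (MOI 1 PFU/cell) for 72 h; compounds tested at 2 doses, normalized to buffer and Salinomycin controls.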
Pf growth 48h: P. falciparum growth inhibition at 48 hours (one generation). AID 504832. P. falciparum luciferase growth in erythrocytes, 48 h. 310,000 tested, 5.9% active. Potency, µM (top dose mostly 28.7 µM), for the others: at the top dose activity change, negative = inhibition, most hits filed as inhibitors; note: potency is the fitted concentration of half-maximal effect; % is set by controls: 0 for no effect and ±100 for the full control effect
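Cell-based growth assay: transgenic P. falciparum expressing firefly luciferase, cultured in red cells within RPMI 1640 containing 0.5% w/v Albumax, 24 mM bicarbonate and gentamycin. A drop in luciferase activity indicates inhibition.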
Pf growth 96h: inhibits malaria parasite growth, 96 h. P. falciparum luciferase reporter growth, 96 h. Potency, µM (series often up to 28.7 µM), for inactives: at the top dose activity change, negative = inhibition, actives largely listed as inhibitors. 320,000 tested, 6.9% active. AID 504834; note: potency is the fitted concentration of half-maximal effect; % is set by controls: 0 for no effect and ±100 for the full control effect
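Compounds incubated with erythrocytes infected by luciferase-expressing P. falciparum (2% hematocrit, 0.05% parasitemia final) for 96 hours, 37 C in 5% CO2. Growth inhibition scored as decreased luciferase luminescence.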
CHX counter: counter-screen hit for Shiga toxin inhibitors, cycloheximide | cell reporter, cycloheximide protein synthesis inhibition counterscreen | max response, % | 300,000 tested, 12% active | AID 2314; in the data active = max response mostly above about 13%, no sharp cut-off; inactive = mostly below about 14%; note: read at 38.3 µM for the half of the compounds with a filed dose; 0% is about no effect
HCV inh: blocks hepatitis C virus. Huh7.5.1 HCVcc-Cre infection, luciferase reporter, 44 h. Potency, µM (titrated, usually from 41.8 µM), for the others: at the top dose activity change, negative = inhibition, hits mostly inhibitors. 340,000 tested, 3.4% active; note: potency is the fitted concentration of half-maximal effect; % is set by controls: 0 for no effect and ±100 for the full control effect
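A cell-based infection assay in which seeded cells (1,000 per well) receive test compound after 4 h, are inoculated with HCVcc-Cre at approximately 0.5 moi, and are incubated 44 h before luminescence detection.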
Shiga toxin inh: Shiga toxin inhibition; Vero cells, Shiga toxin protein synthesis inhibition reporter; inhibition, % at 38.7 µM; 290,000 tested, 9.2% active; AID 2315; in the data active = inhibition mostly above about 28%, no sharp cut-off; inactive = mostly below about 43%; note: 0% is about no effect
The depositor's hits bear a star; ? = inconclusive; nt = not tested or not shown; [ ] = remark or other dose. Unless noted, calls come from the whole dose curve; as a rule, active = well fitted inhibition curve with a large enough effect; inconclusive = small, poorly fitted or top-dose-only effect, or another doubt; inactive = no such curve, though single readings can be large or run the other way.

SMILES	HCMV inh	Pf growth 48h	Pf growth 96h	CHX counter	HCV inh	Shiga toxin inh
Cc1cc(C([O-])=C(C(=S)Nc2ccccc2)[n+]2ccccc2)c(C)n1-c1ccccc1	-7.3	nt	nt	nt	?	nt
Cc1ccc(-c2csc(NC(=O)c3ccco3)n2)cc1C	42.6	20.5%	0.586µM*	33.8*	?	148.6*
O=C(NCc1ccccn1)Nc1ccc(Br)cc1Cl	11.8	50.4%	9.28µM*	63.3*	-28.6%	135.9*
COc1ccc(-n2c3c(c(=O)[nH]c2=O)C(NC(=O)c2ccccc2Cl)(C(F)(F)F)C(=O)N3)cc1 (configuration not stated)	-11.8	nt	nt	nt	nt	nt
Cc1ccc(CNC(=O)c2nc(S(=O)(=O)Cc3ccc(C)cc3)ncc2Cl)cc1	19.3	nt	nt	nt	nt	nt
O=C(Nc1ccc2nc(-c3ccco3)c(-c3ccco3)nc2c1)NC1CC1	nt	-16.3%	358.6%	15.4	?	17.1
NC1=NC(=Nc2ccccc2)c2ccccc21	28.8	10.2%	?	0.1	1.5%	40.0
Nc1cc2c(cc1Cl)N(Cc1ccccc1)C(=O)CO2	-15.0	-26.6%	-22.7%	nt	?	nt
COc1ccc(N2CCN(C(=O)c3ccc(Cn4c(=S)[nH]c5ccc(N6CCOCC6)cc5c4=O)cc3)CC2)cc1	-37.7	?	38.3%	40.1*	?	87.2*
COc1cc(Cl)c(NS(=O)(=O)c2ccc(-c3coc(C)n3)cc2)c(OC)c1	-26.2	nt	nt	nt	nt	nt
CC(C)CNC(=O)C1(C)CCCN1C(=O)c1cc2ccccc2s1 (configuration not stated)	-18.8	nt	nt	nt	nt	nt
CN(Cc1ccccc1)c1oc(-c2ccco2)nc1C#N	?	-13.1%	nt	0.6	-18.9%	-7.1
Cc1ccc2c(C)c(C(=O)N3CCN(Cc4ccccn4)CC3)oc2c1C	22.0	-8.3%	?	17.0*	3.1%	18.0
COc1cc(/C=N/NC(N)=O)ccc1OC(=O)c1ccco1	54.8	-6.5%	10.1%	0.4	-3.3%	-15.4
CC(Oc1ccc(Cl)cc1)C(=O)Nc1ccc(S(=O)(=O)N2CCOCC2)cc1 (configuration not stated)	35.4	13.1µM*	8.4%	-8.0	-2.6%	-3.5
CCCN1C(=O)c2[nH]nc(-c3ccccc3)c2C1c1ccc(F)cc1 (configuration not stated)	38.1	nt	nt	nt	nt	nt
CC1(C)CC(=O)c2cnc(NC3CC3)nc2C1	-10.8	7.2%	?	-1.9	28.3%	49.4
O=C(O)c1cccc(NC2=C(n3nnc4ccccc43)C(=O)c3ccccc3C2=O)c1	-38.8	5.22µM*	1.85µM*	-1.4	12.4%	6.3
CC(Oc1ccc(Br)cc1)C(=O)Nc1ncn[nH]1 (configuration not stated)	-14.9	nt	nt	nt	nt	nt
COc1ccc2oc(C(=O)NC3(C)CCS(=O)(=O)C3)c(C)c2c1 (configuration not stated)	-100.9*	13.3%	32.8%	nt	?	nt
COc1ccc(-n2ncc3c(NCc4ccc5c(c4)OCO5)ncnc32)cc1	9.6	98.5%	67.0%	24.8*	-9.8%	26.7*
COCCn1c(=NC(=O)CSCC(=O)NC2CCCCC2)sc2cc(OC)ccc21	-20.0	?	-13.6%	16.4	?	23.3
O=C(c1cc(-c2ccc(Cl)cc2)on1)N1CCCC1	1.1	195.2%	6.3%	37.3*	4.6%	89.8*
Cc1ccccc1S(=O)(=O)NC(=O)C1(C)CCN1C(=O)C1CCCCC1 (configuration not stated)	37.6	nt	nt	nt	nt	nt
COc1ccc(S(=O)(=O)N2CCCCC2)cc1NC(=O)c1c(F)cccc1Cl	44.3	8.28µM*	2.94µM*	nt	?	nt
SMILES	HCMV inh	Pf growth 48h	Pf growth 96h	CHX counter	HCV inh	Shiga toxin inh
CCN(C(=O)COC(=O)c1c(-c2ccccc2)noc1C)c1c(N)n(Cc2ccccc2)c(=O)[nH]c1=O	-0.6	?	?	0.9	15.1%	-30.6
CCN(CC)CCNC(=O)CS(=O)Cc1nc(-c2ccccc2Cl)oc1C (configuration not stated)	-2.2	2.1%	10.4µM*	-2.5	0.7%	-5.0
C/C=C(\C)C(=O)OC1[C@H](OC(C)=O)C2(CO)C(CC1(C)C)C1=CCC3C4(C)CCC(O[C@@H]5O[C@H](C(=O)O)[C@@H](O[C@@H]6O[C@H](CO)[C@@H](O)[C@H](O)[C@H]6O)[C@H](O)[C@H]5O[C@H]5O[C@H](CO)[C@@H](O)[C@H](O)[C@H]5O)[C@](C)(CO)C4CCC3(C)[C@]1(C)C[C@H]2O (some centres not stated)	nt	nt	nt	nt	3.16µM*	nt
CSc1ccc(CNC(=O)C2CCCN(S(=O)(=O)N(C)c3ccc(F)cc3)C2)cc1 (configuration not stated)	-60.5*	nt	nt	nt	nt	nt
Cc1ccc(C)c(OC(=O)c2cccnc2Cl)c1C	-16.2	11.8%	21.8%	2.8	-1.7%	26.6
Cc1onc(COc2ccccc2O)c1Br	-21.0	27.0%	7.0%	18.1*	-2.2%	53.3
NS(=O)(=O)c1ccc(NC(=S)NCc2ccco2)cc1	8.4	8.1%	-12.3%	-0.6	10.0%	14.2
CCOC(=O)C1=C(C)NC(C)=C(C(=O)OCC)C1c1ccncc1	18.0	nt	nt	nt	nt	nt
COc1ccc(NC(=O)Nc2nnc(C)s2)cc1	55.2	nt	nt	nt	nt	nt
O=C(CC1SC(=Nc2cccc3ccccc23)N(Cc2ccccn2)C1=O)Nc1ccccc1Br (configuration not stated)	33.3	9.28µM*	8.28µM*	-3.5	-3.5%	1.6
CCC(=O)N1c2ccc(S(=O)(=O)NCc3cccc(OC)c3)cc2CC1C (configuration not stated)	-12.8	nt	nt	nt	nt	nt
Cc1cc(C)cc(NC(=O)COC(=O)CCn2c(C)csc2=O)c1	-5.1	-14.0%	?	nt	5.3%	nt
N#C/C(=C\c1ccccn1)c1nc2ccccc2s1	-27.1	25.9%	?	35.2*	13.6%	56.6*
CN(C)C1=NC(=O)/C(=C/c2ccc(-c3ccc(S(N)(=O)=O)cc3)o2)S1	nt	7.2%	-11.8%	-4.2	nt	-7.1
Cc1ccc(C)c(N2CCN(C(=O)c3ccc(Cn4c(=S)[nH]c5ccc(N6CCOCC6)cc5c4=O)cc3)CC2)c1	85.8	2.62µM*	4.15µM*	24.2	?	33.6
COC(=O)c1c(NC(=O)COc2cccc(C(F)(F)F)c2)sc2c1CCCC2	12.1	nt	nt	nt	nt	nt
Cc1nc(-n2ncc(C#N)c2N)c2c3c(sc2n1)CCC3	-16.9	nt	28.5%	-1.8	?	-12.9
O=c1c2c(nc3c(-c4cccc(Br)c4)c[nH]n13)CCCC2	-102.1*	?	?	10.6	6.31µM*	-4.3
CCOC(=O)c1ccc(NC(=S)N(CCCN2CCCC2)Cc2ccco2)cc1	-31.6	?	?	0.2	10µM*	17.9
Cc1nc2ncnn2c(N2CCCC(C(=O)Nc3ccccc3Br)C2)c1C (configuration not stated)	-64.4*	-28.2%	?	7.0	?	-8.2
CN(C)C(=O)c1cc(C(=O)c2ccccc2Br)c[nH]1	nt	-7.9%[0.00184 µM]	36.7%	11.4	-10.3%	48.2
O=C1CCC[C@H]2[C@@H](Cc3ccccc3)[C@@H](NS(=O)(=O)Cc3ccccc3)CC[C@]23CCCN13	-16.9	nt	nt	nt	nt	nt
CC(=O)Nc1cccc(OCc2ccc(F)cc2)c1	?	4.6%[5.75 µM]	20.9%	2.7	15.4%	19.3
Cc1sc2ncnc(N3CCC(C(=O)Nc4ccc(Cl)c(Cl)c4)CC3)c2c1C	0.0	13.1µM*	?	nt	?	nt
